The source of these data is ChEMBL document CHEMBL2218924, “A broad activity screen in support of a chemogenomic map for kinase signalling research and drug discovery” (Biochem J, 2013).

Assay [1] concerns the target MAP kinase-activated protein kinase 2 (Homo sapiens) (UniProt P49137). The note with it: at 10 µM.
Assay [2] deals with MAP kinase-activated protein kinase 3 (Homo sapiens) (UniProt Q16644). The note with it: at 10 µM.
Assay [3] has as its target Serine/threonine-protein kinase MARK1 (Homo sapiens) (UniProt Q9P0L2). Particulars: at 1 µM.
For assay [4] the target is unchanged. The note with it: at 10 µM.
For assay [5], the target named is Dual specificity mitogen-activated protein kinase kinase 1 (Homo sapiens) (UniProt Q02750). Particulars: at 1 µM.
For assay [6] the target is unchanged. The note with it: at 10 µM.
The target of assay [7] is Maternal embryonic leucine zipper kinase (Homo sapiens) (UniProt Q14680). Particulars: at 1 µM.
For assay [8] the target is unchanged. The note with it: at 10 µM.
The target in assay [9] is Misshapen-like kinase 1 (Homo sapiens) (UniProt Q8N4C8). Particulars: at 1 µM.
For assay [10] the target is unchanged. The note with it: at 10 µM.

Chain of Misshapen-like kinase 1 (Homo sapiens) (Q8N4C8 whole entry, looked up): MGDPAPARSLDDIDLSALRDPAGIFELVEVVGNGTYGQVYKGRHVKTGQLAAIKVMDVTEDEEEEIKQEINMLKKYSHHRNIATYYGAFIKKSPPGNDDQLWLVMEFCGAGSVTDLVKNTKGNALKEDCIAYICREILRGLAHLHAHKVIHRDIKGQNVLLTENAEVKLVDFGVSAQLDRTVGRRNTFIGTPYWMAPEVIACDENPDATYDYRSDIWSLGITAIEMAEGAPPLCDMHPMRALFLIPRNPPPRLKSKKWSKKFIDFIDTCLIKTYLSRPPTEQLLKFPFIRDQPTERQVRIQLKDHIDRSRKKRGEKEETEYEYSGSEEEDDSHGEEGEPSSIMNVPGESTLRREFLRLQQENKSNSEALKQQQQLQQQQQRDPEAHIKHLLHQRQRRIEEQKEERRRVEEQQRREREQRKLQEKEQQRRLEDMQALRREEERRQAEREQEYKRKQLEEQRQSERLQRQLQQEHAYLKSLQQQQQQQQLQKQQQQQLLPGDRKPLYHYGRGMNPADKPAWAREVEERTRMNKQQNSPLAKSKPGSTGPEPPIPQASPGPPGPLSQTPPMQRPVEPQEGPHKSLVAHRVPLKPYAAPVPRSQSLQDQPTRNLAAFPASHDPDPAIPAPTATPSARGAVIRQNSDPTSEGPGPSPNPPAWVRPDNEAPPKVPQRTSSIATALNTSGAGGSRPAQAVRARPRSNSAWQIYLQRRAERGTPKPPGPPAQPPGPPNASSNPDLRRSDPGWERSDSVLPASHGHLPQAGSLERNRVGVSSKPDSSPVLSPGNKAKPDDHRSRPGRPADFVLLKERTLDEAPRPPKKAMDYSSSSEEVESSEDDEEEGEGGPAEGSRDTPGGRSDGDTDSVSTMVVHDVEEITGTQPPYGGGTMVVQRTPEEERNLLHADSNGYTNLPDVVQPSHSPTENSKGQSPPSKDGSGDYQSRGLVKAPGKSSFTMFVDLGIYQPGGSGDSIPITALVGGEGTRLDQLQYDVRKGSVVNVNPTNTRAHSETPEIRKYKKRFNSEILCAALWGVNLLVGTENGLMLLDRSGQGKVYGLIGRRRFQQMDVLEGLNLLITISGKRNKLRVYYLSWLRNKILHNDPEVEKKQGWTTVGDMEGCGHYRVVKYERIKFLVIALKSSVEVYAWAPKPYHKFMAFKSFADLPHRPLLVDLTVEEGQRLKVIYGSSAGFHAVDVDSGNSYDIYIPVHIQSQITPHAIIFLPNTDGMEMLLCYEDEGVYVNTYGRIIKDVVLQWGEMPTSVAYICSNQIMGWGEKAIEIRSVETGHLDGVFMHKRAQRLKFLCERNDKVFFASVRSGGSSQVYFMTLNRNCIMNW
Chain of Dual specificity mitogen-activated protein kinase kinase 1 (Homo sapiens) (Q02750 whole entry): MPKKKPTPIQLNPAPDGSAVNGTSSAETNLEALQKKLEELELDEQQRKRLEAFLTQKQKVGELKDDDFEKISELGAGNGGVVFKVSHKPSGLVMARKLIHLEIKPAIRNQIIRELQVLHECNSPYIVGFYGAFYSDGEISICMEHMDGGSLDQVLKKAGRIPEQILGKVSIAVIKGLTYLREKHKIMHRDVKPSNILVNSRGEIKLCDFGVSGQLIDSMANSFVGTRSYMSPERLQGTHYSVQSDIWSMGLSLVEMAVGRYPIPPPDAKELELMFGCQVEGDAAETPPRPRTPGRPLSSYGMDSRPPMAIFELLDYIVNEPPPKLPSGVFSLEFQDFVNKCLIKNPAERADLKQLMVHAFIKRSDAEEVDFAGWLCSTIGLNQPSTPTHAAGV
Chain of Maternal embryonic leucine zipper kinase (Homo sapiens) (Q14680 whole entry, looked up): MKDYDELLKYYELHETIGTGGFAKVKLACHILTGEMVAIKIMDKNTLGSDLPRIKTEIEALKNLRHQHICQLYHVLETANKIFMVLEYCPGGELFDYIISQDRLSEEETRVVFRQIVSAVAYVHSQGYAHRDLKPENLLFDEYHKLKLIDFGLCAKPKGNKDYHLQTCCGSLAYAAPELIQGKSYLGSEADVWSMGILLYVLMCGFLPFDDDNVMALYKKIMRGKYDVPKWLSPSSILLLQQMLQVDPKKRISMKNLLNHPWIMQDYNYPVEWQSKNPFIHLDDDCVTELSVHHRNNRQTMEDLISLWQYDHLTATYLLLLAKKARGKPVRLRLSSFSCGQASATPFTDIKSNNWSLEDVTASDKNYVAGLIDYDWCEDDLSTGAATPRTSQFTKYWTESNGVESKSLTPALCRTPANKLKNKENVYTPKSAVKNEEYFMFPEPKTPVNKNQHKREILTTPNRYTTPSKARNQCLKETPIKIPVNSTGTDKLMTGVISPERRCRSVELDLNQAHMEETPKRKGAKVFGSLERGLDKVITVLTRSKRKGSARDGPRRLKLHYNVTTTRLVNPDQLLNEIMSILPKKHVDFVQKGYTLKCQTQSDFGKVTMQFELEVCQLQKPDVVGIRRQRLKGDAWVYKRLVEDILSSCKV
Chain of Serine/threonine-protein kinase MARK1 (Homo sapiens) (Q9P0L2 whole entry, looked up): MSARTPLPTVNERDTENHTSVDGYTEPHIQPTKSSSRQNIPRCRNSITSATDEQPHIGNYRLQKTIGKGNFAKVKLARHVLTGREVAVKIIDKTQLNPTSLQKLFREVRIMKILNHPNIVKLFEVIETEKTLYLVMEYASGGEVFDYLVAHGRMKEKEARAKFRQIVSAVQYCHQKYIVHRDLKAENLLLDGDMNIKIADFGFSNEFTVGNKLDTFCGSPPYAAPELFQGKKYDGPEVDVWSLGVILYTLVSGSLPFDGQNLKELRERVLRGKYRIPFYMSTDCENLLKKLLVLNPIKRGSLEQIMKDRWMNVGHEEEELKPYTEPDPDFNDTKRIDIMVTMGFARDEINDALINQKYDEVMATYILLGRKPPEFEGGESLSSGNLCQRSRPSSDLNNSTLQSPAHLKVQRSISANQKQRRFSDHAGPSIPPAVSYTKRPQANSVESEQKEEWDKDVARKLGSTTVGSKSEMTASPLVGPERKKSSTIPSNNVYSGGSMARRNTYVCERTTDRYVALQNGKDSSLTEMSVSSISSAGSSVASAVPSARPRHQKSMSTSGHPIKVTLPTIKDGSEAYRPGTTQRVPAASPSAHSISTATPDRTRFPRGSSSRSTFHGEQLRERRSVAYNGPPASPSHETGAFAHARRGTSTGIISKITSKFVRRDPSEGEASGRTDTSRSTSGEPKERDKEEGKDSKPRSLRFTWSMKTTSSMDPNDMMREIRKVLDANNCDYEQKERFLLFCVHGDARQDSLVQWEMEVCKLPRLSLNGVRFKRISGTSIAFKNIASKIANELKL
Chain of MAP kinase-activated protein kinase 2 (Homo sapiens) (P49137 whole entry, looked up): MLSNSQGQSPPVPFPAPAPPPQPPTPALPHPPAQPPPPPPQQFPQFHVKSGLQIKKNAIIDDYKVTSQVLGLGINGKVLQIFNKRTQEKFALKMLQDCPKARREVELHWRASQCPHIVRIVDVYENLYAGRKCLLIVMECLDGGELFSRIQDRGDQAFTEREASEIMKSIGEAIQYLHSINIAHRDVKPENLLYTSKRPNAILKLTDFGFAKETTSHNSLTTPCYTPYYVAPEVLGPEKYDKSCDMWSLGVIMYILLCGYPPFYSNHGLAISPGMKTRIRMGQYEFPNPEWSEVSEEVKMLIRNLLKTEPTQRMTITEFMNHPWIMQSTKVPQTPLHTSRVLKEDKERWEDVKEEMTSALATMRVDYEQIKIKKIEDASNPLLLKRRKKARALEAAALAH
Chain of MAP kinase-activated protein kinase 3 (Homo sapiens) (Q16644 whole entry, looked up): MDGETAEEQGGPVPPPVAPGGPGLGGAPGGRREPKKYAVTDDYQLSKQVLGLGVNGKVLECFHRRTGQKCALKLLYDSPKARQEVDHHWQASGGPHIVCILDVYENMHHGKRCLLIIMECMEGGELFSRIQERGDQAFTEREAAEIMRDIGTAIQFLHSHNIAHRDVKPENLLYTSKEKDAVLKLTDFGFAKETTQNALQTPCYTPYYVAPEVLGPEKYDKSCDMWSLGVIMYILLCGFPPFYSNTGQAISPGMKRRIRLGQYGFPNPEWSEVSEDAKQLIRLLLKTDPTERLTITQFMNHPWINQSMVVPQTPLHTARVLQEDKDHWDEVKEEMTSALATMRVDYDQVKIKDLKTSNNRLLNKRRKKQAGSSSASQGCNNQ

For `O=C1Nc2ccccc2/C1=C1/Nc2ccccc2/C1=N\OCCC(O)CO` (stereo not given), the residual activity in assay [1] was 61%; in [2] it was 80%; in assay [3], 40%; in [4] it was 8%; in assay [5] it was 26%; in assay [6], 21%. Also, the residual activity in assay [7] is 7%; in assay [8] it was 5%; in [9], 44%; in [10], 17%.
As to `Cc1ccc(S(=O)(=O)/C=C/C#N)cc1`, the residual activity amounted to 74% in assay [1]; 85% in assay [2]; 90% in [3]; 89% in assay [4]; 105% in assay [5]; 95% in assay [6]. Moreover, the residual activity turned out to be 96% in assay [7], 100% in assay [8], 111% in assay [9] and 104% in [10].
Consider `O=c1c2ccccc2[nH]c(=S)n1CCN1CCC(=C(c2ccc(F)cc2)c2ccc(F)cc2)CC1`, for which the residual activity in assay [1] came out at 89%; in assay [2], 86%; in assay [3] it was 100%; in [4], 87%; in assay [5], 98%; in [6], 92%. The residual activity in [7] amounted to 86%; in assay [8] it was 86%; in [9] it was 88%; in assay [10], 65%.
Take `O=C(Nc1cccc(Nc2nccc(Nc3cccc(C(F)(F)F)c3)n2)c1)C1CC1`: the residual activity in assay [1] stood at 100%; in assay [2] it was 107%; in [3] it was 93%; in assay [4] it was 50%; in assay [5], 106%; in assay [6], 77%. The residual activity in [7] was found to be 61%; in [8], 63%; in assay [9], 87%; in assay [10], 59%.
As for `COc1cc2ncnc(Nc3ccc(Oc4ccccc4)cc3)c2cc1OC`, the residual activity was 108% in assay [1]; 127% in assay [2]; 83% in assay [3]; 81% in assay [4]; 89% in [5]; 38% in assay [6]. The residual activity came out at 76% in assay [7], 129% in assay [8], 99% in assay [9] and 89% in assay [10].
On to `CNc1cc2c(Nc3cccc(Br)c3)ncnc2cn1`, for which the residual activity in assay [1] was 112%; in assay [2], 99%; in assay [3] it was 88%; in assay [4] it was 73%; in [5], 84%; in [6], 53%. Further, the residual activity in assay [7] amounted to 109%; in assay [8] it was 112%; in assay [9] it was 92%; in assay [10], 87%.
For `O=C1Nc2cc(Br)ccc2/C1=C1/Nc2ccccc2/C1=N\O`, the residual activity in assay [1] is 90%; in [2], 91%; in assay [3], 21%; in assay [4], 19%; in assay [5], 71%; in assay [6], 107%. For the same molecule, the residual activity in [7] is 34%; in assay [8] it was 48%; in [9], 91%; in [10], 70%.
As to `CC[n+]1c(/C=C/N(C)c2ccccc2)n(-c2ccccc2)c2ccc(-c3nc4ccccc4s3)cc21`, the residual activity amounted to 63% in [1]; 86% in assay [2]; 108% in assay [3]; 111% in assay [4]; 138% in assay [5]; 95% in [6]. Also, the residual activity came out at 91% in assay [7], 46% in assay [8], 102% in [9] and 84% in assay [10].
Take `CO[C@H]1C[C@@H]2CC[C@@H](C)[C@@](O)(O2)C(=O)C(=O)N2CCCC[C@H]2C(=O)O[C@H]([C@H](C)C[C@@H]2CC[C@@H](O)[C@H](OC)C2)CC(=O)[C@H](C)/C=C(\C)[C@@H](O)[C@@H](OC)C(=O)[C@H](C)C[C@H](C)/C=C/C=C/C=C/1C`: the residual activity in assay [1] was 115%; in assay [2] it was 133%; in assay [3] it was 78%; in assay [4], 71%; in assay [5], 132%; in assay [6], 97%. For the same molecule, the residual activity in [7] turned out to be 88%; in assay [8], 97%; in assay [9], 81%; in assay [10], 74%.
On to `CO[C@H]1[C@@H](OC)C[C@H](C)[C@@H](OC)C2=CC(=O)C=C(NC(=O)/C(C)=C/C=C/[C@H](OC)[C@@H](OC(N)=O)/C(C)=C/[C@@H]1C)C2=O`, for which the residual activity in assay [1] worked out at 85%; in assay [2] it was 81%; in assay [3], 92%; in [4], 82%; in [5], 102%; in assay [6], 95%. The residual activity in assay [7] amounted to 60%; in assay [8], 63%; in assay [9], 95%; in [10], 92%.
Consider `Ic1cccc(CSc2nnc(-c3ccncc3)o2)c1`, for which the residual activity was determined as 67% in assay [1]; 82% in assay [2]; 4% in [3]; 5% in [4]; 69% in assay [5]; 77% in assay [6]. The residual activity turned out to be 24% in [7], 13% in assay [8], 98% in assay [9] and 95% in assay [10].
For the molecule `O=C1NC(=O)/C(=C\c2ccc3nccnc3c2)S1`, the residual activity in [1] was determined as 85%; in assay [2] it was 91%; in assay [3], 86%; in assay [4], 71%; in [5] it was 108%; in assay [6], 84%. Further, the residual activity in assay [7] came to 64%; in assay [8] it was 31%; in assay [9], 89%; in [10], 61%.
For `O=C1NC(=O)c2c1c1c3ccccc3[nH]c1c1[nH]c3cc(Br)ccc3c21`, the residual activity in assay [1] was 93%; in assay [2], 89%; in assay [3], 67%; in assay [4], 34%; in assay [5], 75%; in [6], 98%. Besides, the residual activity in assay [7] was determined as 87%; in assay [8] it was 82%; in assay [9], 109%; in assay [10], 90%.
Consider `CCN(CC)C(=O)c1ccc(Nc2nc(OCC3CCCCC3)c3nc[nH]c3n2)cc1`, for which the residual activity came to 39% in assay [1]; 69% in [2]; 60% in [3]; 17% in [4]; 48% in [5]; 48% in assay [6]. Besides, the residual activity amounted to 40% in assay [7], 3% in assay [8], 94% in assay [9] and 63% in assay [10].
In the case of `COc1cc2ncnc(N3CCN(C(=O)Nc4ccc(Oc5ccccc5)cc4)CC3)c2cc1OC`, the residual activity in assay [1] came out at 110%; in [2] it was 117%; in [3], 86%; in assay [4] it was 78%; in assay [5], 115%; in [6], 94%. Besides, the residual activity stood at 81% in assay [7], 101% in assay [8], 95% in assay [9] and 88% in assay [10].
On to `O=C1NC(=O)/C(=C/c2ccc3c(c2)OC(F)(F)O3)S1`, for which the residual activity in [1] was determined as 87%; in assay [2] it was 81%; in assay [3] it was 100%; in assay [4] it was 76%; in [5], 114%; in assay [6], 109%. Further, the residual activity worked out at 114% in assay [7], 82% in [8], 85% in [9] and 73% in assay [10].
